In PMC11062922 (Nature Chemical Biology, 2023):
Like-named read-outs stand apart in the source and are kept apart here.

How the values were obtained:
PRKD3 = conditions: read-out: apparent Kd, n = 1
Q6ZSR9 = Q6ZSR9 (human, UniProt Q6ZSR9); conditions: read-out: apparent Kd, n = 1
Q6ZSR9, sequence (Q6ZSR9 whole entry, looked up): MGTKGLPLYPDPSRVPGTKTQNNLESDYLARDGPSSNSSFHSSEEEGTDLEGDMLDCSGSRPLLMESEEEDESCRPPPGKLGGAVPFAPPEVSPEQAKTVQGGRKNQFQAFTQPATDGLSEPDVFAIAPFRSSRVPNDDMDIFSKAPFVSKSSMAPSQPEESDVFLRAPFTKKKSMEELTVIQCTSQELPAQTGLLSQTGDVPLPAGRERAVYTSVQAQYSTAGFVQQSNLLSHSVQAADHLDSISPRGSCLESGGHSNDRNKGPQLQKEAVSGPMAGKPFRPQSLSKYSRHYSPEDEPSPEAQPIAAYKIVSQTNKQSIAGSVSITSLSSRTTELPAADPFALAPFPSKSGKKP

Lestaurtinib
potency estimated from few doses (PRKD3; compound concentrations:100 nM and 1000 nM (sheet 'Lestaurtinib' of Supplementary Table 1),run:Lestaurtinib_02766_R2,Plate:MR027): 0.0746 µM | potency estimated from few doses (PRKD3; compound concentrations:100 nM and 1000 nM (sheet 'Lestaurtinib' of Supplementary Table 1),run:Lestaurtinib_02768_R3,Plate:MR028): 0.0591 µM | potency estimated from few doses (PRKD3; compound concentrations:100 nM and 1000 nM (sheet 'Lestaurtinib' of Supplementary Table 1),run:Lestaurtinib_02795_R2,Plate:MR022): 0.0798 µM | potency estimated from few doses (PRKD3; compound concentrations:100 nM and 1000 nM (sheet 'Lestaurtinib' of Supplementary Table 1),run:Lestaurtinib_02802_R1,Plate:MR029): 0.0831 µM | potency estimated from few doses (PRKD3; compound concentrations:100 nM and 1000 nM (sheet 'Lestaurtinib' of Supplementary Table 1),run:Lestaurtinib_02802_R3,Plate:MR029): 0.0827 µM | potency estimated from few doses (PRKD3; compound concentrations:100 nM and 1000 nM (sheet 'Lestaurtinib' of Supplementary Table 1),run:Lestaurtinib_02896_R1,Plate:MR030): 0.0618 µM | potency estimated from few doses (PRKD3; compound concentrations:100 nM and 1000 nM (sheet 'Lestaurtinib' of Supplementary Table 1),run:Lestaurtinib_02896_R2,Plate:MR030): 0.0806 µM | potency estimated from few doses (PRKD3; compound concentrations:100 nM and 1000 nM (sheet 'Lestaurtinib' of Supplementary Table 1),run:Lestaurtinib_02896_R3,Plate:MR030): 0.0922 µM | potency estimated from few doses (PRKD3; compound concentrations:100 nM and 1000 nM (sheet 'Lestaurtinib' of Supplementary Table 1),run:Lestaurtinib_03172_R3,Plate:MR031): 0.0901 µM | potency estimated from few doses (PRKD3; compound concentrations:100 nM and 1000 nM (sheet 'Lestaurtinib' of Supplementary Table 1),run:Lestaurtinib_03252_R1,Plate:MR032): 0.0434 µM | potency estimated from few doses (PRKD3; compound concentrations:100 nM and 1000 nM (sheet 'Lestaurtinib' of Supplementary Table 1),run:Lestaurtinib_03252_R2,Plate:MR032): 0.0306 µM | potency estimated from few doses (PRKD3; compound concentrations:100 nM and 1000 nM (sheet 'Lestaurtinib' of Supplementary Table 1),run:Lestaurtinib_03260_R2,Plate:MR033): 0.0967 µM | potency estimated from few doses (PRKD3; compound concentrations:100 nM and 1000 nM (sheet 'Lestaurtinib' of Supplementary Table 1),run:Lestaurtinib_03260_R3,Plate:MR033): 0.0912 µM | potency estimated from few doses (Q6ZSR9; compound concentrations:100 nM and 1000 nM (sheet 'Lestaurtinib' of Supplementary Table 1),run:Lestaurtinib_02339_R1,Plate:MR001): 0.0789 µM | potency estimated from few doses (Q6ZSR9; compound concentrations:100 nM and 1000 nM (sheet 'Lestaurtinib' of Supplementary Table 1),run:Lestaurtinib_02339_R3,Plate:MR001): 0.0488 µM | potency estimated from few doses (Q6ZSR9; compound concentrations:100 nM and 1000 nM (sheet 'Lestaurtinib' of Supplementary Table 1),run:Lestaurtinib_02364_R1,Plate:MR002): 0.0685 µM | potency estimated from few doses (Q6ZSR9; compound concentrations:100 nM and 1000 nM (sheet 'Lestaurtinib' of Supplementary Table 1),run:Lestaurtinib_02364_R2,Plate:MR002): 0.0681 µM | potency estimated from few doses (Q6ZSR9; compound concentrations:100 nM and 1000 nM (sheet 'Lestaurtinib' of Supplementary Table 1),run:Lestaurtinib_02364_R3,Plate:MR002): 0.0786 µM | potency estimated from few doses (Q6ZSR9; compound concentrations:100 nM and 1000 nM (sheet 'Lestaurtinib' of Supplementary Table 1),run:Lestaurtinib_02367_R1,Plate:MR003): 0.0627 µM | potency estimated from few doses (Q6ZSR9; compound concentrations:100 nM and 1000 nM (sheet 'Lestaurtinib' of Supplementary Table 1),run:Lestaurtinib_02367_R2,Plate:MR003): 0.0667 µM | potency estimated from few doses (Q6ZSR9; compound concentrations:100 nM and 1000 nM (sheet 'Lestaurtinib' of Supplementary Table 1),run:Lestaurtinib_02367_R3,Plate:MR003): 0.0788 µM | potency estimated from few doses (Q6ZSR9; compound concentrations:100 nM and 1000 nM (sheet 'Lestaurtinib' of Supplementary Table 1),run:Lestaurtinib_02381_R1,Plate:MR004): 0.0694 µM | potency estimated from few doses (Q6ZSR9; compound concentrations:100 nM and 1000 nM (sheet 'Lestaurtinib' of Supplementary Table 1),run:Lestaurtinib_02381_R2,Plate:MR004): 0.0646 µM | potency estimated from few doses (Q6ZSR9; compound concentrations:100 nM and 1000 nM (sheet 'Lestaurtinib' of Supplementary Table 1),run:Lestaurtinib_02407_R1,Plate:MR005): 0.0623 µM | potency estimated from few doses (Q6ZSR9; compound concentrations:100 nM and 1000 nM (sheet 'Lestaurtinib' of Supplementary Table 1),run:Lestaurtinib_02407_R2,Plate:MR005): 0.0719 µM | potency estimated from few doses (Q6ZSR9; compound concentrations:100 nM and 1000 nM (sheet 'Lestaurtinib' of Supplementary Table 1),run:Lestaurtinib_02407_R3,Plate:MR005): 0.0685 µM | potency estimated from few doses (Q6ZSR9; compound concentrations:100 nM and 1000 nM (sheet 'Lestaurtinib' of Supplementary Table 1),run:Lestaurtinib_02422_R1,Plate:MR006): 0.0724 µM | potency estimated from few doses (Q6ZSR9; compound concentrations:100 nM and 1000 nM (sheet 'Lestaurtinib' of Supplementary Table 1),run:Lestaurtinib_02422_R2,Plate:MR006): 0.0206 µM | potency estimated from few doses (Q6ZSR9; compound concentrations:100 nM and 1000 nM (sheet 'Lestaurtinib' of Supplementary Table 1),run:Lestaurtinib_02437_R2,Plate:MR007): 0.0556 µM | potency estimated from few doses (Q6ZSR9; compound concentrations:100 nM and 1000 nM (sheet 'Lestaurtinib' of Supplementary Table 1),run:Lestaurtinib_02437_R3,Plate:MR007): 0.00966 µM | potency estimated from few doses (Q6ZSR9; compound concentrations:100 nM and 1000 nM (sheet 'Lestaurtinib' of Supplementary Table 1),run:Lestaurtinib_02438_R3,Plate:MR008): 0.0748 µM | potency estimated from few doses (Q6ZSR9; compound concentrations:100 nM and 1000 nM (sheet 'Lestaurtinib' of Supplementary Table 1),run:Lestaurtinib_02443_R1,Plate:MR009): 0.0516 µM | potency estimated from few doses (Q6ZSR9; compound concentrations:100 nM and 1000 nM (sheet 'Lestaurtinib' of Supplementary Table 1),run:Lestaurtinib_02443_R2,Plate:MR009): 0.0627 µM | potency estimated from few doses (Q6ZSR9; compound concentrations:100 nM and 1000 nM (sheet 'Lestaurtinib' of Supplementary Table 1),run:Lestaurtinib_02443_R3,Plate:MR009): 0.0778 µM | potency estimated from few doses (Q6ZSR9; compound concentrations:100 nM and 1000 nM (sheet 'Lestaurtinib' of Supplementary Table 1),run:Lestaurtinib_02473_R1,Plate:MR010): 0.0784 µM | potency estimated from few doses (Q6ZSR9; compound concentrations:100 nM and 1000 nM (sheet 'Lestaurtinib' of Supplementary Table 1),run:Lestaurtinib_02473_R2,Plate:MR010): 0.061 µM | potency estimated from few doses (Q6ZSR9; compound concentrations:100 nM and 1000 nM (sheet 'Lestaurtinib' of Supplementary Table 1),run:Lestaurtinib_02473_R3,Plate:MR010): 0.0357 µM | potency estimated from few doses (Q6ZSR9; compound concentrations:100 nM and 1000 nM (sheet 'Lestaurtinib' of Supplementary Table 1),run:Lestaurtinib_02482_R2,Plate:MR011): 0.0766 µM | potency estimated from few doses (Q6ZSR9; compound concentrations:100 nM and 1000 nM (sheet 'Lestaurtinib' of Supplementary Table 1),run:Lestaurtinib_02482_R3,Plate:MR011): 0.0656 µM | potency estimated from few doses (Q6ZSR9; compound concentrations:100 nM and 1000 nM (sheet 'Lestaurtinib' of Supplementary Table 1),run:Lestaurtinib_02487_R1,Plate:MR012): 0.0717 µM | potency estimated from few doses (Q6ZSR9; compound concentrations:100 nM and 1000 nM (sheet 'Lestaurtinib' of Supplementary Table 1),run:Lestaurtinib_02487_R2,Plate:MR012): 0.0666 µM | potency estimated from few doses (Q6ZSR9; compound concentrations:100 nM and 1000 nM (sheet 'Lestaurtinib' of Supplementary Table 1),run:Lestaurtinib_02487_R3,Plate:MR012): 0.0812 µM
